Results on six molecules are retold here after ChEMBL document CHEMBL4513152, “CO-ADD screening of Yantai University (China) compounds”.

In general, Inhibition refers to the relative decrease from the control value, in per cent.

Potency and affinity values are given separately.

Assay [1] relates to Klebsiella pneumoniae. As to conditions: Concentration 32 ug.mL-1; ASSAY_TEST Inhibition of Bacterial Growth; detection method Absorption (OD600); MEDIA CAMHB; plate type 384well; NBS; CORNING #3640; time 18 hr.
The subject of assay [2] is Candida albicans. The note with it: 32 ug/mL.
Assay [3] relates to Cryptococcus neoformans. As to conditions: Concentration 32 ug.mL-1; ASSAY_TEST Inhibition of Fungal Growth; detection method Resazurin; Absorption (OD600-OD570); plate type 384well; NBS; CORNING #3640.

For the molecule `CC(=O)O[C@H]1C[C@@]2(C)C(C[C@@H](O)C3[C@@]4(C)CC[C@@H](OC(=O)c5ccccc5C(=O)Oc5ccc(CCO[N+](=O)[O-])cc5)[C@@H](C)C4CC[C@@]32C)/C1=C(\CCC=C(C)C)C(=O)OCc1ccccc1` (stereo partly drawn), the Inhibition in assay [1] is 0.97%; in assay [2], -5.71%; in assay [3] it was -72.43%.
In the same order, the values of `CC(=O)O[C@H]1C[C@@]2(C)C(C[C@@H](O)C3[C@@]4(C)CC[C@@H](O)[C@@H](C)C4CC[C@@]32C)/C1=C(\CCC=C(C)C)C(=O)OCc1ccccc1` (stereo partly drawn) are 15.54%, -0.49% and -62.82%.
In the same order, the values of `CC(=O)O[C@H]1C[C@@]2(C)C(C[C@@H](O)C3[C@@]4(C)CC[C@@H](OC(=O)CCC(=O)Oc5ccc(CCO[N+](=O)[O-])cc5)[C@@H](C)C4CC[C@@]32C)/C1=C(\CCC=C(C)C)C(=O)OCc1ccccc1` (stereo partly drawn) are -3.54%, -8.49% and -78.97%.
In the same order, the values of `CC(=O)O[C@H]1C[C@@]2(C)C(C[C@@H](O)C3[C@@]4(C)CC[C@@H](O)[C@@H](C)C4CC[C@@]32C)/C1=C(\CCC=C(C)C)C(=O)On1nnc2ccccc21` (stereo partly drawn) are -4.91%, 3.88% and -40.31%.
Turning to `CC(=O)O[C@H]1C[C@@]2(C)C(CC(=O)C3[C@@]4(C)CC[C@@H](OC(=O)CCCCCO[N+](=O)[O-])[C@@H](C)C4CC[C@@]32C)/C1=C(\CCC=C(C)C)C(=O)OCc1ccccc1` (stereo partly drawn), the values for the Inhibition in assay [1], in assay [2] and in assay [3] were 8.79%, -2.93% and -87.68%, respectively.
The matching figures for `CC(=O)O[C@H]1C[C@@]2(C)C(C[C@@H](O)C3[C@@]4(C)CC[C@@H](OC(=O)CCC(=O)OCCc5ccc(OCCO[N+](=O)[O-])cc5)[C@@H](C)C4CC[C@@]32C)/C1=C(\CCC=C(C)C)C(=O)OCc1ccccc1` (stereo partly drawn): 3.49%, -4.49% and -89.71%.
